In assay [1] the test system is MDA-MB-231. As to the kind of experiment: cell viability relative to vehicle unstimulated control (fraction); higher = more viable cells. As to conditions: pre-treatment time: 18 h then 24 h IFNg/TNF.
Assay [2] deals with MDA-MB-231. Nature of the assay: kynurenine production, fold change vs DMSO IFNg/TNF control; higher = more kynurenine produced (less inhibition). As to conditions: pre-treatment time: 18 h then 24 h IFNg/TNF. A digest of the protocol:
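In 96-well plates, MDA-MB-231 cells (7 × 10^4/well) were given 24 h to settle, pre-treated for 18 h with each natural product in 0.1% DMSO, and stimulated for 24 h with IFNγ (1 U/ml) and TNF (6.25 ng/ml) at 37°C. Supernatants were processed with trichloroacetic acid and p-dimethylaminobenzaldehyde and read at 492 nm against 0–100 μM standards. In the first screening round, kynurenine production, as fold change over same-plate cytokine-stimulated vehicle wells, was averaged over duplicate plates.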

Molecules are shown by their SMILES. ± gives the standard deviation of the averaged measurements.
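Throughout, for cell viability relative to vehicle unstimulated control: viability of the cells left after supernatant collection, read with Deep Blue dye added for 4 h, as absorbance at 570 nm minus 600 nm.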

`COc1cc2c3cc1Oc1cc(ccc1O)C[C@@H]1c4c(cc(OC)c(O)c4Oc4ccc(cc4)C[C@H]3N(C)CC2)CCN1C` [Curine] (compound dose: 10 uM): in assay [1], the cell viability was determined as 0.654 ± 0.038. For the same compound, the kynurenine production in assay [2] amounted to 0.389 ± 0.026.

Turning to `CC1=C[C@H]2[C@@]3(O)[C@H](C)[C@@H](O)[C@]4(O)[C@H]([C@@H]3C=C(CO)C[C@]2(O)C1=O)C4(C)C` [Phorbol] (compound dose: 10 uM), the cell viability in assay [1] is 1.02 ± 0.074. Besides, the kynurenine production in assay [2] turned out to be 0.894 ± 0.041.

Take `CC(C)c1ccc2c(c1O)CC[C@H]1C3=C(CC[C@]21C)C(=O)OC3` [Triptophenolide] (compound dose: 10 uM): the cell viability in assay [1] stood at 0.9594 ± 0.0068. In addition, the kynurenine production in assay [2] was 0.815 ± 0.17.

For the compound `CC(C)=CCCC(C)(O)C1CCC2(C)C1C(O)CC1C3(C)CCC(OC4OC(CO)C(O)C(O)C4O)C(C)(C)C3CCC12C` [20(R)-Ginsenoside Rh2] (compound dose: 10 uM), the cell viability in assay [1] turned out to be 1.08 ± 0.052. For the same compound, in assay [2], the kynurenine production came to 0.958 ± 0.21.

Regarding `C=C1CC[C@H]2[C@@H](/C=C(\C)C(=O)[C@@]3(OC(C)=O)C[C@H](C)[C@H](OC(=O)c4ccccc4)[C@@H]3[C@H]1OC(C)=O)C2(C)C` [5,15-Diacetyl-3-benzoyllathyrol] (compound dose: 10 uM), the cell viability in assay [1] came to 1.031 ± 0.01. For the same compound, in assay [2], the kynurenine production came out at 0.94 ± 0.14.

For the compound `COC(=O)[C@]1(C)CC[C@]2(C)CC[C@]3(C)C4=CC=C5C(=CC(=O)C(O)=C5C)[C@]4(C)CC[C@@]3(C)[C@@H]2C1` [Pristimerin] (compound dose: 10 uM), the cell viability in assay [1] is -0.0372 ± 0.0069. In assay [2], the kynurenine production was 0.0819 ± 0.0029.

With `CC(C)[C@]12CC(=O)[C@H](C)[C@H]1C2` [α-Thujone] (compound dose: 10 uM), in assay [1], the cell viability was 1.05 ± 0.058. Besides, in assay [2], the kynurenine production stood at 0.947 ± 0.21.

`C=C1[C@H](OC(=O)c2ccccc2)C[C@H]2[C@@H](/C=C(\C)C(=O)[C@@]3(OC(C)=O)C[C@H](C)[C@H](OC(=O)c4ccccc4)[C@@H]3[C@H]1OC(C)=O)C2(C)C` [Euphorbia Factor L2] (compound dose: 10 uM): the cell viability in assay [1] is 0.847 ± 0.044. Further, in assay [2], the kynurenine production came to 0.5 ± 0.15.

For the compound `C[C@@]1(C(=O)O)CC[C@]2(C)CC[C@]3(C)C4=CC(=O)c5c(cc(O)c(O)c5C=O)[C@]4(C)CC[C@@]3(C)[C@@H]2C1` [Demethylzeylasteral] (compound dose: 10 uM), the cell viability in assay [1] came out at 0.786 ± 0.1. The kynurenine production in assay [2] stood at 0.294 ± 0.022.

With `CC(=O)O[C@H]1[C@H]2[C@@H](OC(=O)Cc3ccccc3)[C@@H](C)C[C@]2(OC(C)=O)C(=O)/C(C)=C/[C@@H]2[C@H](CC[C@@]13CO3)C2(C)C` [Euphorbiasteroid] (compound dose: 10 uM), the cell viability in assay [1] was found to be 0.981 ± 0.059. In addition, in assay [2], the kynurenine production was 0.997 ± 0.02.

As to `C=C1CC[C@H]2[C@@H](/C=C(\C)C(=O)[C@@]3(OC(C)=O)C[C@H](C)[C@H](OC(=O)Cc4ccccc4)[C@@H]3[C@H]1OC(C)=O)C2(C)C` [Deoxy euphorbia factor L1] (compound dose: 10 uM), the cell viability in assay [1] was determined as 1.07 ± 0.074. Also, the kynurenine production in assay [2] is 0.9513 ± 0.0042.

`O=C([O-])c1ccc[n+]([C@@H]2O[C@H](CO)[C@@H](O)[C@H]2O)c1` [Nicotinic acid riboside] (compound dose: 10 uM): in assay [1], the cell viability worked out at 0.784 ± 0.36. For the same compound, in assay [2], the kynurenine production was found to be 0.364 ± 0.35.

Consider `CC(C)C1=CC(=O)[C@@](C)(C2[C@H](O)C[C@@]3(C)[C@@H]4CC=C5[C@@H](CC[C@@H](OC6OCC(O)C(O)C6OC6OC(C)C(O)C(O)C6O)C5(C)C)[C@]4(C)C(=O)C[C@]23C)O1` (stereo partly specified) [Picfeltarraenin IA] (compound dose: 10 uM), for which the cell viability in assay [1] was 0.9887 ± 0.0091. For the same compound, the kynurenine production in assay [2] is 0.901 ± 0.11.

On to `C/C=C(/C)C(=O)O[C@H]1[C@@H]2[C@H](C)C(=O)O[C@@H]2C[C@@H](C)[C@@H]2C=CC(=O)[C@]21C` [Brevilin A] (compound dose: 10 uM), for which the cell viability in assay [1] was determined as 0.75 ± 0.035. Further, in assay [2], the kynurenine production turned out to be 0.132 ± 0.017.

On to `CCCCCCCCCCCCCC(=O)O[C@@H]1[C@@H](C)[C@@]2(O)[C@@H](C=C(CO)C[C@]3(O)C(=O)C(C)=C[C@@H]23)[C@@H]2C(C)(C)[C@]12OC(C)=O` [12-O-tetradecanoyl phorbol-13-acetate] (compound dose: 10 uM), for which the cell viability in assay [1] was determined as 1.06 ± 0.043. For the same compound, the kynurenine production in assay [2] stood at 0.858 ± 0.021.

Turning to `CC1=C[C@]23C(=O)[C@@H](C=C(CO)[C@@H](O)[C@]2(O)[C@H]1O)[C@H]1[C@@H](C[C@H]3C)C1(C)C` [Ingenol] (compound dose: 10 uM), the cell viability in assay [1] worked out at 0.906 ± 0.051. Also, in assay [2], the kynurenine production was 0.846 ± 0.12.

As for `CC(C)[C@]12O[C@H]1[C@@H]1O[C@@]13[C@@]1(C)CCC4=C(COC4=O)[C@@H]1C[C@@H]1O[C@@]13C2=O` [Triptonide] (compound dose: 10 uM), the cell viability in assay [1] was determined as 0.637 ± 0.069. Moreover, the kynurenine production in assay [2] was determined as 0.218 ± 0.019.

`COc1ccc2c3c1O[C@H]1CC(=O)C=C[C@@]31CCN(C)C2` [Galanthaminone] (compound dose: 10 uM): the cell viability in assay [1] was 0.953 ± 0.034. The kynurenine production in assay [2] was 0.7845 ± 0.0068.
